Calls of active or inactive are those of the source. How the source made its calls: active means hit-call score of the fitted dose curve at least 0.9, where 1 is the maximum; inactive means score below 0.9.
What was measured:
[1] = molecular target: Transcription factor E2F1 (Homo sapiens) (UniProt Q01094); experiment: ATG_E2F_CIS: Attagene CIS-FACTORIAL HepG2 Assay for human E2F Transcription Factor 1 (AID 2282935); conditions: HepG2 Attagene cis-reporter, E2F reporter RNA transcripts; actives raise or lower the signal
Outline: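 Fluorescent RT-PCR products, digested with HpaI for 2 h at 37 C, are separated by capillary electrophoresis. Source RNA comes from transfected HepG2 cultures treated for 24 h.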

[2] = ATG_E_Box_CIS: Attagene CIS-FACTORIAL HepG2 Assay for human Enhancer Box (E-box) (AID 2282936); conditions: HepG2 E-box cis-reporter transcription, actives raise or lower the signal
Outline: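 Fluorescent reporter fragments separated by capillary electrophoresis gave the signal; mRNA came from HepG2 cells transfected with cis-element reporters and treated 24 h. Curves fitted bidirectionally relative to DMSO controls.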

[3] = ATG_M_61_CIS: Attagene CIS-FACTORIAL HepG2 Assay for M61 Transcription Factor (Internal Marker) (AID 2282937); conditions: HepG2 Attagene CIS-FACTORIAL M61 internal marker reporter; actives raise or lower the signal
Outline: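 Cells were transfected with reporter units under cis-regulatory promoters, treated with chemicals for 24 h, then lysed for RNA. Reporter transcripts were quantified by RT-PCR and capillary electrophoresis, and activity was fitted bidirectionally against DMSO.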

[4] = ATG_EGR_CIS: Attagene CIS-FACTORIAL HepG2 Assay for human Early Growth Response 1 (EGR1) (AID 2282938); conditions: HepG2 Attagene CIS-FACTORIAL EGR reporter mRNA; actives raise or lower the signal
Outline: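 Endogenous TF activity in HepG2 liver cells was gauged through cis-promoter reporter constructs transiently transfected. After 24 h dosing, reporter mRNA was quantified by RT-PCR and capillary electrophoresis, and curves fitted in both directions versus DMSO.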

[5] = ATG_M_19_CIS: Attagene CIS-FACTORIAL HepG2 Assay for M19 Transcription Factor (Internal Marker) (AID 2282939); conditions: HepG2 Attagene CIS-FACTORIAL M19 internal marker reporter; actives raise or lower the signal
Outline: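 HepG2 cells transiently transfected with cis-regulated multiple reporter transcription units were dosed for 24 h; reporter mRNA was quantified by RT-PCR, 6-FAM primer-extension labelling, HpaI digestion and capillary electrophoresis, with bidirectional fitting against DMSO baseline.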

[6] = ATG_ERE_CIS: Attagene CIS-FACTORIAL HepG2 Assay for Estrogen Response Element (ERE) (AID 2282940); conditions: HepG2 ERE cis-reporter, Attagene RNA transcript; actives raise or lower the signal
Outline: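 HepG2 cells transiently transfected with cis-promoter-driven multiplexed reporter transcription units report endogenous TF activity. After 24 h compound exposure, reporter mRNA is quantified by RT-PCR with capillary electrophoresis fluorescence; bidirectional fitting versus DMSO baseline.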

[7] = ATG_Ets_CIS: Attagene CIS-FACTORIAL HepG2 Assay for human Erythroblast Transformation Specific (ETS) (AID 2282941); conditions: HepG2 ETS cis-reporter transcription, actives raise or lower the signal
Outline: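 Endogenous transcription factor activity read as reporter mRNA via RT-PCR and capillary electrophoresis, with gain or loss fitted bidirectionally against DMSO. Human HepG2 liver cells, transiently transfected CIS reporter constructs, 24 h exposure.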

[8] = molecular target: Hepatocyte nuclear factor 3-beta (Homo sapiens) (UniProt Q9Y261); experiment: ATG_FoxA2_CIS: Attagene CIS-FACTORIAL HepG2 Assay for human Forkhead box A2 (FOXA2) (AID 2282942); conditions: HepG2 cis-reporter transcription factor activity, 24 h; actives raise or lower the signal
Outline: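 Endogenous transcription factor activity was read in HepG2 cells carrying transiently transfected cis-promoter reporter units. After 24 h dosing, reporter mRNA was quantified by RT-PCR and capillary electrophoresis, and values fitted bidirectionally versus DMSO.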

[9] = ATG_GATA_CIS: Attagene CIS-FACTORIAL HepG2 Assay for human GATA Binding Protein (AID 2282944); conditions: HepG2 GATA cis-element reporter, Attagene multiplex mRNA; actives raise or lower the signal
Outline: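 HepG2 cells transiently transfected with multiplexed cis-element reporter units reflecting endogenous transcription factor activity; reporter mRNA measured after 24 h dosing by RT-PCR, 6-FAM labeling, HpaI digestion and capillary electrophoresis. Bidirectional fitting versus DMSO baseline.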

[10] = ATG_GLI_CIS: Attagene CIS-FACTORIAL HepG2 Assay for human Zinc Finger Protein GLI1 (AID 2282945); conditions: HepG2, Attagene cis-factorial reporter mRNA, GLI element; actives raise or lower the signal
Outline: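 Bidirectional curve fits relative to DMSO, using reporter mRNA levels from RT-PCR plus capillary electrophoresis. Cells were HepG2 transiently carrying cis-regulated reporter constructs, harvested 24 h after dosing.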

[11] = molecular target: Bile acid receptor (Homo sapiens) (UniProt Q96RI1); experiment: ATG_IR1_CIS: Attagene CIS-FACTORIAL HepG2 Assay for human Nuclear Receptor Subfamily 1 Group H Member 4 (NR1H4), IR1 submotif (AID 2282946); conditions: IR1 reporter transcription, actives raise or lower the signal
Outline: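 HepG2 cells transiently transfected with multiplexed cis-element reporter units read endogenous transcription factor activity. After 24 h compound exposure, reporter mRNA was quantified by RT-PCR, fluorescent labelling, HpaI digestion and capillary electrophoresis; bidirectional fitting versus DMSO baseline.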

[12] = ATG_GRE_CIS: Attagene CIS-FACTORIAL HepG2 Assay for human Glucocorticoid Response Elements (GRE) (AID 2282947); conditions: HepG2 GRE cis-reporter, Attagene multiplex mRNA; actives raise or lower the signal
Outline: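 Multiplexed cis-reporter mRNA induction, HepG2, 24 h post-dose. RT-PCR, FAM-labelled, HpaI-digested amplicons by CE. Bidirectional fit vs DMSO.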

[13] = ATG_ISRE_CIS: Attagene CIS-FACTORIAL HepG2 Assay for human Interferon Regulatory Factor 1 (IRF1) binding to an Interferon-Stimulated Response Element (ISRE) (AID 2282948); conditions: HepG2 ISRE cis-reporter (Attagene), mRNA transcription readout; actives raise or lower the signal
Outline: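 Endogenous transcription factor activity read as reporter transcript abundance via RT-PCR and capillary electrophoresis. HepG2 cells transiently transfected, 24 h chemical exposure. Gain or loss fitted against DMSO baseline.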

[14] = ATG_M_32_CIS: Attagene CIS-FACTORIAL HepG2 Assay for M32 Transcription Factor (Internal Marker) (AID 2282949); conditions: HepG2 Attagene cis-factorial M32 reporter, mRNA; actives raise or lower the signal;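 further: background control marker of the multiplexed CIS panel rather than a real target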
Outline: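 Using DMSO as baseline, bidirectional curve fits were applied to reporter mRNA signals. These came from transiently transfected HepG2 cells exposed for 24 h, with RNA analysed by RT-PCR, FAM primer extension, HpaI digestion and CE.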

[15] = ATG_M_06_CIS: Attagene CIS-FACTORIAL HepG2 Assay for M06 Transcription Factor (Internal Marker) (AID 2282950); conditions: HepG2 Attagene CIS-FACTORIAL M06 internal marker reporter; actives raise or lower the signal
Outline: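 HepG2 cells transiently transfected with cis-regulated multiple reporter transcription units were exposed to chemical for 24 h; reporter mRNA was quantified by RT-PCR, 6-FAM primer labelling, HpaI digestion and capillary electrophoresis, fitted bidirectionally against DMSO.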

[16] = molecular target: Hypoxia-inducible factor 1-alpha (Homo sapiens) (UniProt Q16665); experiment: ATG_HIF1a_CIS: Attagene CIS-FACTORIAL HepG2 Assay for human Hypoxia Inducible Factor 1 (HIF1A) (AID 2282951); conditions: HepG2 Attagene cis-factorial HIF1a reporter transcription; actives raise or lower the signal
Outline: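 Measures endogenous transcription-factor activity through cis-regulated reporter mRNA in HepG2. Cells dosed 24 h; transcripts quantified by RT-PCR with 6-FAM-labelled products separated by capillary electrophoresis; DMSO serves as negative control.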

[17] = molecular target: Hepatocyte nuclear factor 6 (Homo sapiens) (UniProt Q9UBC0); experiment: ATG_HNF6_CIS: Attagene CIS-FACTORIAL HepG2 Assay for human Hepatocyte Nuclear Factor 6 (HNF6) (AID 2282952); conditions: HepG2 Attagene cis-factorial HNF6 reporter transcription; actives raise or lower the signal
Outline: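 Endogenous factor activity read in transiently transfected HepG2 via promoter-regulated reporter transcripts. RNA harvested 24 h post-dosing, reverse-transcribed, PCR-amplified, FAM-labelled, HpaI-digested and resolved by capillary electrophoresis; fitted in both directions against DMSO.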

[18] = molecular target: Heat shock factor protein 1 (Homo sapiens) (UniProt Q00613); experiment: ATG_HSE_CIS: Attagene CIS-FACTORIAL HepG2 Assay for human Heat Shock Transcription Factor 1 (HSE) (AID 2282953); conditions: HepG2 HSE cis-reporter, Attagene RNA transcription; actives raise or lower the signal
Outline: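 HepG2 cells transiently transfected with multiple reporter transcription units under cis-regulatory promoter control, measuring endogenous transcription factor activity. After 24 h chemical exposure, reporter mRNA quantified by RT-PCR, fluorescent labelling, HpaI digestion and capillary electrophoresis; bidirectional fit versus DMSO.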

[19] = ATG_MRE_CIS: Attagene CIS-FACTORIAL HepG2 Assay for human Metal Responsive Element (MRE) (AID 2282954); conditions: HepG2 MRE cis-reporter transcription, Attagene multiplex; actives raise or lower the signal
Outline: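 Multiplexed cis-reporter assay in human HepG2 liver cells, 24 h incubation with test chemical. Reporter transcripts measured by RT-PCR and capillary electrophoresis; values from bidirectional curve fitting versus DMSO.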

[20] = ATG_FoxO_CIS: Attagene CIS-FACTORIAL HepG2 Assay for human Forkhead box O (FoxO) (AID 2282943); conditions: HepG2 Attagene cis-reporter, FoxO element, mRNA; actives raise or lower the signal
Outline: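 HepG2, transient MRTU transfection (cis element, endogenous TFs). Dose 24 h. TriZol RNA → oligo(dT) RT → PCR → 6-FAM primer extension → HpaI cut → CE. Gain/loss vs DMSO.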

Measured: AC50

Heat shock factor protein 1 (Homo sapiens), sequence (Q00613 whole entry, looked up): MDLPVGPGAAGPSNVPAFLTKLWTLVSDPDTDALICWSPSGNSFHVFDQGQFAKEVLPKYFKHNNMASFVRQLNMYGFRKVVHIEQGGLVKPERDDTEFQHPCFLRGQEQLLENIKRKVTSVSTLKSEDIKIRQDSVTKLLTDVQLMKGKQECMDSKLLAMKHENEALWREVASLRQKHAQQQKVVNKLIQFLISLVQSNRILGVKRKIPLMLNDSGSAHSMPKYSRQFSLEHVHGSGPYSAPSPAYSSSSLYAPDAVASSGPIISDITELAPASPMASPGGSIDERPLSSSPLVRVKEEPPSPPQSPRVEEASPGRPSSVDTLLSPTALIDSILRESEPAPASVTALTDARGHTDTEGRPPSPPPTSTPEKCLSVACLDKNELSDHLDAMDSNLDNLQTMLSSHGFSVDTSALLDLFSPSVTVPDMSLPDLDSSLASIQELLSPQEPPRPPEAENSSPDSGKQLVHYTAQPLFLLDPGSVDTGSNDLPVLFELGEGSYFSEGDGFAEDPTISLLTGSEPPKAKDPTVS
Hypoxia-inducible factor 1-alpha (Homo sapiens), sequence (Q16665 whole entry, looked up): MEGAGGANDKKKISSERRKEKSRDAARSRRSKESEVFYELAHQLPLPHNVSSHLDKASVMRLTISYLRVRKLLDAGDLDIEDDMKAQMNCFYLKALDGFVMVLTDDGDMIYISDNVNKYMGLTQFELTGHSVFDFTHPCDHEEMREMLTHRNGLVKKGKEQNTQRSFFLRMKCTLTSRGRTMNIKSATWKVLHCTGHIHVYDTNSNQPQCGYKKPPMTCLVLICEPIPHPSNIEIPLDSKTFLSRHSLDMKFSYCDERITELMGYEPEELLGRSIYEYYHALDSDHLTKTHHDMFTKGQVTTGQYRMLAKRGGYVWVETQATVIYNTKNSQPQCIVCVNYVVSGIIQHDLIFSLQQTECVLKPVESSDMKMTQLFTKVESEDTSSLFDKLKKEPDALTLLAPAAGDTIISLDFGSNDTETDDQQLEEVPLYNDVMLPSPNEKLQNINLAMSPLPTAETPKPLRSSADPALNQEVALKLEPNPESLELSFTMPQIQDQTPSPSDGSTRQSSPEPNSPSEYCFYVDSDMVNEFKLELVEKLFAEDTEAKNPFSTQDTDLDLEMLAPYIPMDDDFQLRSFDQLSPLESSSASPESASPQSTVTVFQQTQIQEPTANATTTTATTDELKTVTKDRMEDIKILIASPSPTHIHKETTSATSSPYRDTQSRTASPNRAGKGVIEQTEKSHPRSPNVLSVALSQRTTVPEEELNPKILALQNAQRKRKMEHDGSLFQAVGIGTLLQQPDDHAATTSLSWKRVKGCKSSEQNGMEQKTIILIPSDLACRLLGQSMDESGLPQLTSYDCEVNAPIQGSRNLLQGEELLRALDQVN
Hepatocyte nuclear factor 6 (Homo sapiens), sequence (Q9UBC0 whole entry, looked up): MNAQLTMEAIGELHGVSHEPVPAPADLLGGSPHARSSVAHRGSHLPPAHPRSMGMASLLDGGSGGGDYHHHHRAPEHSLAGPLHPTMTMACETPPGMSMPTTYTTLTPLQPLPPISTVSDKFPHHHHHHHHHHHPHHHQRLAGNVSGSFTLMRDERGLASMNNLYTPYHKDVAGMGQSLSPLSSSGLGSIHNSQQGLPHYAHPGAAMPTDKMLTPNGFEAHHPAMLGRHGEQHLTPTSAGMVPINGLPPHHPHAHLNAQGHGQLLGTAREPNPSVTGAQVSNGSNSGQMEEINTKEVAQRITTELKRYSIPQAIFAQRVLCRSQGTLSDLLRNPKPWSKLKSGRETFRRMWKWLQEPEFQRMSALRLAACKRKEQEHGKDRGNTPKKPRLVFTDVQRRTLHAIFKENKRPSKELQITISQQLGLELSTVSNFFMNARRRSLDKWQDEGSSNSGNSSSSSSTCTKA
Bile acid receptor (Homo sapiens), sequence (Q96RI1 whole entry, looked up): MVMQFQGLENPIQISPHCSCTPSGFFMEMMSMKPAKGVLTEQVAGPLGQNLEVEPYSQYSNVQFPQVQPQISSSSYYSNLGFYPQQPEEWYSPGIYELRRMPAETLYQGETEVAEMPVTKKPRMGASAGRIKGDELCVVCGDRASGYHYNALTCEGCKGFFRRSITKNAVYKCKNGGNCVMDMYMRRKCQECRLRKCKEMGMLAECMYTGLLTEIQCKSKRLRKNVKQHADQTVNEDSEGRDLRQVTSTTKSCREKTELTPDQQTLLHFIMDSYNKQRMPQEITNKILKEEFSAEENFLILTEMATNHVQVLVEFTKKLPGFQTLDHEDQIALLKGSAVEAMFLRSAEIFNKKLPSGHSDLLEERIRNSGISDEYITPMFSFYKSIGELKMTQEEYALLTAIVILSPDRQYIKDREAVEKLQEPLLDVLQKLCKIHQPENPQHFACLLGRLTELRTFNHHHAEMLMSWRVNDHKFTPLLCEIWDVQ
Transcription factor E2F1 (Homo sapiens), sequence (Q01094 whole entry, looked up): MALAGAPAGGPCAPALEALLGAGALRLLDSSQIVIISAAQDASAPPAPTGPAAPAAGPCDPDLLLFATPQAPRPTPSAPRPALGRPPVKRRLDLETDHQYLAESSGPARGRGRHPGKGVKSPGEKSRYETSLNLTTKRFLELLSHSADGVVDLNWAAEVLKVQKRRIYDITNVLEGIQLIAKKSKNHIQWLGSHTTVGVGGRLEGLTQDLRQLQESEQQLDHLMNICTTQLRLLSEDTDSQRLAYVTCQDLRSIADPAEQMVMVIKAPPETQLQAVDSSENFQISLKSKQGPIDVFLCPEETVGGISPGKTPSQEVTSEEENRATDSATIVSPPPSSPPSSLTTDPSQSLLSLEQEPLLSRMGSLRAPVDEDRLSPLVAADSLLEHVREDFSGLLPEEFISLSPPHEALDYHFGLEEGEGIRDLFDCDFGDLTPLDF
Hepatocyte nuclear factor 3-beta (Homo sapiens), sequence (Q9Y261 whole entry, looked up): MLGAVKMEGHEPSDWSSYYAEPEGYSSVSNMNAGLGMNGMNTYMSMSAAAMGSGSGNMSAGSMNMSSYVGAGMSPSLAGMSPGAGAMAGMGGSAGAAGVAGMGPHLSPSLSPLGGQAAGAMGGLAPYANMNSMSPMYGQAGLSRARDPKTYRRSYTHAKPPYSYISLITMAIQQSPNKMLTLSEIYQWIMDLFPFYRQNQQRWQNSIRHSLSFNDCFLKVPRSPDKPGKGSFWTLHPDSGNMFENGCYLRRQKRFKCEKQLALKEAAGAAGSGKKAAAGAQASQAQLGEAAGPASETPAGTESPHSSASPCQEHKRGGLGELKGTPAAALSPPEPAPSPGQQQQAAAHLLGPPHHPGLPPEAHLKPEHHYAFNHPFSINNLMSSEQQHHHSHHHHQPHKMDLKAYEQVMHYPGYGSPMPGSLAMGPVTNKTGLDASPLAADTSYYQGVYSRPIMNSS

CCCCCCOC(=O)c1ccccc1
inactive: [1] | [2] | [3] | [4] | [5] | [6] | [7] | [8] | [9] | [10] | [11] | [12] | [13] | [14] | [15] | [16] | [17] | [18] | [19]

FC(F)(I)C(F)(F)C(F)(F)C(F)(F)I
inactive: [1] | [2] | [3] | [4] | [5] | [7] | [8] | [20] | [9] | [10] | [12] | [13] | [14] | [15] | [16] | [17] | [18] | [19]
active: [6] 0.291 µM

FC(F)(F)C(F)(F)C(F)(F)C(F)(F)C(F)(F)C(F)(F)C(F)(F)C(F)(F)CCS
inactive: [1] | [2] | [3] | [4] | [5] | [6] | [7] | [8] | [20] | [9] | [10] | [12] | [13] | [14] | [15] | [16] | [17] | [18] | [19]

O=P(O)(O)OCCC(F)(F)C(F)(F)C(F)(F)C(F)(F)C(F)(F)C(F)(F)F
active: [6] 18.3 µM
inactive: [1] | [2] | [3] | [4] | [5] | [7] | [8] | [9] | [10] | [11] | [12] | [13] | [14] | [15] | [16] | [17] | [18] | [19]

O=C(O)C(F)(F)C(F)(F)C(F)(F)C(F)(F)F
inactive: [1] | [2] | [3] | [4] | [5] | [6] | [7] | [8] | [20] | [9] | [10] | [11] | [13] | [14] | [15] | [16] | [17] | [18] | [19]

CCC(=O)OCCc1ccccc1
inactive: [1] | [2] | [3] | [4] | [5] | [6] | [7] | [8] | [20] | [9] | [10] | [13] | [14] | [15] | [16] | [17] | [18] | [19]

CCCCCCOC(=O)c1ccccc1O
active: [6] 31.4 µM
inactive: [1] | [2] | [3] | [4] | [5] | [7] | [8] | [20] | [9] | [10] | [12] | [13] | [14] | [15] | [16] | [17] | [18] | [19]

From PubChem BioAssay (EPA / NIEHS)
